Methyltransferases – Primary Screen for Target Class Profiling of Small Molecule Inhibitors of Methyltransferases; purified enzyme, MTase-Glo SAH luminescence; stronger effect = lower value; calls only at 40 µM; 25,000 tested, 3.9% active; AID 1745853, 2022; call rule not given here
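Each enzyme was assayed with SAM and its substrate. SAH formation detected by MTase-Glo luminescence; single-point 40 uM screen[…].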
Each line names hits and unclear results; the compound was inactive in the other large screens; ! = not active in a repeat. The entries come from a sample that favours hits as a whole.

O=c1[nH]c2ccc(S(=O)(=O)N(CCO)CCO)cc2[nH]1	none
Cc1ccc(Cn2c(=O)c3ccccc3n3c(CCC(=O)N4CCC(C)CC4)nnc23)cc1	none
COc1cccc(-c2ccccc2NC(=O)C2CCN(Cc3ccccc3F)CC2)c1	none
Cc1ccc(Cn2c(=O)c3ccccc3n3c(=O)n(Cc4ccccc4)nc23)cc1	none
C=C(C)C(=O)O[C@H]1C[C@@](C)(O)C(=O)CC(O)/C(C)=C\[C@H]2OC(=O)C(=C)[C@H]12 (some centres undefined)	none
CC(C)(C)NC(=O)Nc1cccc(Nc2ncc(F)c(NC(C)(C)CO)n2)c1	none
CC(=O)Nc1c2n(c3ccccc13)CC(C)(C(=O)NC1CCCC1)N(Cc1cccs1)C2=O (centres undefined)	none
CC1(CO)CC(O)[C@]2(C(=O)O)CCC34CC3(C=CC3[C@]5(C)C(CC[C@]34C)C(C)(CO)[C@@H](O)[C@H](O)[C@@H]5O)C2C1 (some centres undefined)	Methyltransferases active
c1ccc(N2CCN(CCc3nn[nH]n3)CC2)cc1	none
Cc1ccc(Cn2c(=O)c3ccccc3n3c(SCC(=O)Nc4ccccc4F)nnc23)cc1	none
CCn1cc(CN2CCN(C(=O)CCc3ccccc3)CC2)ccc1=O	none
COc1cc2nc(N3CCCN(C)CC3)nc(NC3CCN(Cc4ccccc4)CC3)c2cc1OC	Methyltransferases active
CC(C)OCCCn1c(=O)c2ccccc2n2c(SCC(=O)Nc3ccc4c(c3)OCO4)nnc12	none
Cc1ccccc1CN1C(=O)c2ccc(-c3ccccc3)n2CC1(C)C(=O)NC1CCCCCC1 (centres undefined)	none
O=C(CCn1ccc2cc(S(=O)(=O)N3CCCCC3)ccc21)NCCc1c[nH]c2ccccc12	none
Cc1ccc(NC(=O)N2CCN(c3nc(N)nc4sc(-c5cccnc5)nc34)CC2)cc1	none
C=C[C@H]1[C@H](O[C@@H]2O[C@H](CO)[C@@H](O)[C@H](O)[C@H]2O)OC=C2C(=O)OCC[C@]21O	none
C/C=C1\[C@H](O[C@@H]2O[C@H](CO)[C@@H](O)[C@H](O)[C@H]2O)OC=C(C(=O)OC)[C@H]1CC(=O)O	none
CCOC(=O)c1cc2n(n1)CC(C)(C(=O)NCCC(C)C)N(c1ccc(F)cc1)C2=O (centres undefined)	none
COc1ccc(CN2C(=O)c3cc(-c4ccccc4)nn3CC2(C)C(=O)NCc2ccccc2)c(OC)c1 (centres undefined)	none
CCCn1c(=O)c2ccccc2n2c(=O)n(CC(=O)Nc3ccc4c(c3)OCO4)nc12	none
CCCN1C(=O)c2cc3ccccc3n2CC1(C)C(=O)NCCC(C)C (centres undefined)	none
CN1C[C@@H]2CC[C@H](CC1=O)N2C(=O)c1cnn2cc(CCO)cnc12	none
C=CC(C)(CCC=C(C)C)O[C@@H]1O[C@H](CO)[C@@H](O)[C@H](O)[C@H]1O (some centres undefined)	none
CCCNC(=O)C(CC)n1ccc2cc(S(=O)(=O)N3CCCCC3)ccc21 (centres undefined)	none
CC(C)CNC(=O)c1ccc2c(=O)n(C(C)C)c3nn(CC(=O)N(C)c4ccccc4)c(=O)n3c2c1	none
O=C(c1ccccc1Cl)N1CCCC(C(=O)N2CCC(c3ccccc3)CC2)C1 (centres undefined)	none
COCCN1C(=O)c2cc3sccc3n2CC1(C)C(=O)NC1CCCCCC1 (centres undefined)	none
O=C(Cn1nc2nc(Nc3ccc(F)cc3)ccn2c1=O)Nc1cc(F)cc(F)c1	none
COc1ccc2c(c1)C[C@H](C(=O)Nc1ccc(-c3cn[nH]c3)cc1OCCN(C)C)CO2	Methyltransferases active
O=C([C@@H]1CCCN(c2ccc3[nH]c(C4(n5cc(Cl)cn5)CC4)nc3n2)C1)N1CCCC1	Methyltransferases active
CC(=O)O[C@@H]1[C@@H](OC(C)=O)[C@H](C)O[C@@H](O[C@H]2[C@@H]3C=CO[C@@H](O[C@@H]4O[C@H](CO)[C@@H](O)[C@H](O)[C@H]4O)[C@@H]3[C@@]3(CO)O[C@@H]23)[C@@H]1OC(=O)/C=C/c1ccccc1	none
C=C(C)C1Cc2cc(C(=O)OC3OC(CO)C(O)C(O)C3O)ccc2O1 (centres undefined)	Methyltransferases active
CCCn1c(=O)c2cc(F)ccc2n2c(SCC(=O)NC3CCCC3)nnc12	none
CC[C@@]1(O)C(=O)OCc2c1cc1n(c2=O)Cc2cc3c(CN(C)C)c(O)ccc3nc2-1	Methyltransferases active!
CCCCN1C(=O)c2ccc(-c3ccccc3)n2CC1(C)C(=O)NC1CCCCCCC1 (centres undefined)	none
CCCn1c(=O)c2ccc(C(=O)NC(C)CC)cc2n2c(=O)n(Cc3cc(C)ccc3C)nc12 (centres undefined)	none
Cc1ccccc1NC(=O)CSc1nnc2n(CC(C)C)c(=O)c3ccc(C(=O)NC(C)C)cc3n12	none
COc1ccc2c(OCc3nnc4ccc(-c5ccccc5)nn34)ccnc2c1	none
CCn1cc(-c2ccc(Cl)cc2)cc1C(=O)N1CCN(c2ccccn2)CC1	none
CC1(C(=O)NC2CCCCCC2)Cn2c(ccc2-c2ccco2)C(=O)N1Cc1cccc(F)c1 (centres undefined)	none
CCN1CCN(Cc2cc3ccc(C)cc3nc2-c2ccc(OC)c(OC)c2)CC1	none
Cn1c(=O)c2ccc(C(=O)NC3CCCCC3)cc2n2c(=O)n(Cc3ccc(F)cc3Cl)nc12	none
Nc1nc(Nc2ccc3c(c2)CCC(N2CCCC2)CC3)nn1-c1cc2c(nn1)-c1ccccc1CCC2 (centres undefined)	Methyltransferases active
CC1CCC(NC(=O)C2(C)Cn3c(cc4occc43)C(=O)N2Cc2cccc(F)c2)CC1 (centres undefined)	none

Screens from PubChem BioAssay.
